Screening results from PubChem.
CYP2C19 act – cytochrome P450 2C19 (human) activation. activation factor at 5 µM. recombinant CYP2C19, luciferin-H EGE luminescence; hits give high values; 0 = fully inhibited enzyme, 1 = untreated enzyme. 96,000 tested, under 10 active;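 active means activation factor of at least 2 at 5 µM in the primary screen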
Target sequence (P33261 whole entry, looked up): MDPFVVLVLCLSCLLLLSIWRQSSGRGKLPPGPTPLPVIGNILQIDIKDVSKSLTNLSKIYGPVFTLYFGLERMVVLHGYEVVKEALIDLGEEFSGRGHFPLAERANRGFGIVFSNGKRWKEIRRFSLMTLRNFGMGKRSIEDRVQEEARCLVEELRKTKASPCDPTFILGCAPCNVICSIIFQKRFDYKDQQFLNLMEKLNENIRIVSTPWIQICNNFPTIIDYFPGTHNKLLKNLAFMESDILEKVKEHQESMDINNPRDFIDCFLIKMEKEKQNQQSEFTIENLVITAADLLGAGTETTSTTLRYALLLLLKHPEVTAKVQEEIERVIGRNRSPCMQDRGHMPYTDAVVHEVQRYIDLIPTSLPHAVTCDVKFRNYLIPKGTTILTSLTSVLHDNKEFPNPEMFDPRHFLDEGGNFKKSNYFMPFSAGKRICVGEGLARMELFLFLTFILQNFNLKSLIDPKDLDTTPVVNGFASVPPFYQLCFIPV
CYP2C9 inh – inhibitors of human CYP2C9 | 96,000 compounds, 20% hits | CYP2C9 Supersomes, luciferin-H conversion, luminescence | P11712 | inhibition, % at 5 µM | AID 777;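 active means blocking of liver enzyme CYP2C9 beyond about 50% at 5 µM, limit read from the data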
CYP2C9 act – activators of human CYP2C9. activation factor at 5 µM. 96,000 compounds, 1.4% hits. recombinant CYP2C9, luciferin-H conversion, luminescence; hits give high values; factor 1 = untreated enzyme, 0 = blocked. P11712;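 active means activation factor of 2 or more for CYP2C9 at a 5 µM dose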
PostGolgi ctrl – yeast control strain growth, post-Golgi counter-screen; efflux-deficient yeast background strain, growth absorbance A615, 16 h; inhibition, % at 10 µM; 98,000 compounds, 5% hits
PostGolgi yeast – growth inhibition of a yeast mutant, post-Golgi transport screen. post-Golgi transport phenotypic cell assay. inhibition, % at 10 µM. 98,000 compounds, 0.9% hits. AID 739;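 further: yeast cells grown in 1536-well plates; yeast grown about 18 h at 30C before absorbance read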
CYP2C19 inhib – blocks human cytochrome P450 2C19; 96,000 compounds, 21% hits; P33261; inhibition, % at 5 µM; CYP2C19 Supersomes, luciferin-H EGE luminescence, 30 min; AID 778;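 active means CYP2C19 inhibition above a set limit at 5 µM in the primary screen, cut at about 50% in these data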
Numbers stand for hits. Most compounds without a hit are left out; they make up all but 32% or so of the library. Unless noted, no stated cut-off is given here; in the data, active means inhibition above about 30%; inactive means the rest.

COc1ccc(N=C2C(=Nc3ccc(OC)cc3)N(c3ccc(N(C)C)cc3)C(=S)N2c2ccc(OC)cc2)cc1 was read as CYP2C19 act inactive, CYP2C9 inh inactive, CYP2C9 act inactive, PostGolgi ctrl inactive, PostGolgi yeast inactive and CYP2C19 inhib inactive.
For COC(=O)c1nnn(-c2nonc2N)c1CSc1ccccn1 the results were CYP2C19 act inactive, CYP2C9 inh inactive, CYP2C9 act inactive, PostGolgi ctrl inactive, PostGolgi yeast inactive and CYP2C19 inhib 80.
For CN(Cc1nc(-c2ccccn2)no1)S(=O)(=O)c1ccccc1 the results were CYP2C19 act inactive, CYP2C9 inh inactive, CYP2C9 act inactive, PostGolgi ctrl inactive, PostGolgi yeast inactive and CYP2C19 inhib 64.
`C=CCc1ccc(OCCCCN2CC(C)OC(C)C2)c(OC)c1` (centres undefined) gave CYP2C19 act inactive, CYP2C9 inh inactive, CYP2C9 act inactive, PostGolgi ctrl 43.3, PostGolgi yeast 96.6 and CYP2C19 inhib inactive.
c1cncc(-c2nc(-c3ccco3)cs2)c1 was read as CYP2C19 act inactive, CYP2C9 inh inactive, CYP2C9 act inactive, PostGolgi ctrl inactive, PostGolgi yeast inactive and CYP2C19 inhib inactive.
`CCOC(=O)c1nn(-c2ccccc2)c(=O)c(C#N)c1C` gave CYP2C19 act inactive, CYP2C9 inh inactive, CYP2C9 act inactive, PostGolgi ctrl inactive, PostGolgi yeast inactive and CYP2C19 inhib 70.
Cc1onc(C(=O)/C=C/N(C)C)c1C(=O)Nc1nccs1 was read as CYP2C19 act inactive, CYP2C9 inh inactive, CYP2C9 act inactive, PostGolgi ctrl inactive, PostGolgi yeast inactive and CYP2C19 inhib inactive.
Screening COc1cc(/C=C(/NC(=O)c2ccccc2Cl)C(=O)O)cc(OC)c1OC returned CYP2C19 act inactive, CYP2C9 inh inactive, CYP2C9 act inactive, PostGolgi ctrl inactive, PostGolgi yeast inactive and CYP2C19 inhib inactive.
O=C(Nc1cccn(Cc2c(Cl)cccc2Cl)c1=O)c1ccccc1Cl was read as CYP2C19 act inactive, CYP2C9 inh 67.0, CYP2C9 act inactive, PostGolgi ctrl inactive, PostGolgi yeast inactive and CYP2C19 inhib 80.0.
For Cc1cnc(NC(=O)COc2cccc3c2OC(C)(C)C3)s1 the results were CYP2C19 act inactive, CYP2C9 inh inactive, CYP2C9 act inactive, PostGolgi ctrl inactive, PostGolgi yeast inactive and CYP2C19 inhib inactive.
For Cc1cc(C)c2c(N)c(S(=O)(=O)c3ccccc3)sc2n1 the results were CYP2C19 act inactive, CYP2C9 inh inactive, CYP2C9 act 3, PostGolgi ctrl inactive, PostGolgi yeast inactive and CYP2C19 inhib 55.6.
`COCCn1c(SCC#N)nnc1-c1ccccc1` gave CYP2C19 act inactive, CYP2C9 inh inactive, CYP2C9 act inactive, PostGolgi ctrl inactive, PostGolgi yeast inactive and CYP2C19 inhib inactive.
For O=C(CSc1nc2ccccc2o1)Nc1ccccc1N1CCOCC1 the results were CYP2C19 act inactive, CYP2C9 inh 94.7, CYP2C9 act inactive, PostGolgi ctrl inactive, PostGolgi yeast inactive and CYP2C19 inhib 91.9.
For CCOc1ccc(C(C)NC(=O)CCC(=O)O)cc1 (centres undefined) the results were CYP2C19 act inactive, CYP2C9 inh inactive, CYP2C9 act inactive, PostGolgi ctrl inactive, PostGolgi yeast inactive and CYP2C19 inhib inactive.
For O=C(CSCc1cccc(CSCC(=O)Nc2ccccc2)n1)Nc1ccccc1 the results were CYP2C19 act inactive, CYP2C9 inh 64.6, CYP2C9 act inactive, PostGolgi ctrl inactive, PostGolgi yeast inactive and CYP2C19 inhib 53.1.
Cn1c(SCC(=O)c2cc3ccccc3o2)nnc1-c1ccccc1 was read as CYP2C19 act inactive, CYP2C9 inh 68.2, CYP2C9 act inactive, PostGolgi ctrl inactive, PostGolgi yeast inactive and CYP2C19 inhib 83.8.
Screening CCOC(=O)c1[nH]c(C)c(C(=O)NCCc2ccc(OC)cc2)c1C returned CYP2C19 act inactive, CYP2C9 inh 71.6, CYP2C9 act inactive, PostGolgi ctrl inactive, PostGolgi yeast inactive and CYP2C19 inhib inactive.
Screening Cc1cc(-c2ccccc2)[nH]c(=O)c1S(=O)(=O)c1ccccc1 returned CYP2C19 act inactive, CYP2C9 inh inactive, CYP2C9 act inactive, PostGolgi ctrl inactive, PostGolgi yeast inactive and CYP2C19 inhib inactive.
CC(=O)N1CCc2cc(S(=O)(=O)NC(CC(C)C)C(=O)Nc3ccc4c(c3)OCCO4)ccc21 (centres undefined) was read as CYP2C19 act inactive, CYP2C9 inh 58.7, CYP2C9 act inactive, PostGolgi ctrl inactive, PostGolgi yeast inactive and CYP2C19 inhib inactive.
For O=C(c1csc2c1CCCC2)N1CCN(c2ncccn2)CC1 the results were CYP2C19 act inactive, CYP2C9 inh 82, CYP2C9 act inactive, PostGolgi ctrl inactive, PostGolgi yeast inactive and CYP2C19 inhib 65.
`C[C@H](NC(=O)Nc1ccc2c(c1)OCCO2)C(=O)O` gave CYP2C19 act inactive, CYP2C9 inh inactive, CYP2C9 act inactive, PostGolgi ctrl inactive, PostGolgi yeast inactive and CYP2C19 inhib inactive.
`O=C(NCCN1CCOCC1)C1CCN(Cc2ccccc2O)CC1` gave CYP2C19 act inactive, CYP2C9 inh inactive, CYP2C9 act inactive, PostGolgi ctrl inactive, PostGolgi yeast inactive and CYP2C19 inhib inactive.
`O=C(c1csc2c1CCCC2)N1CCN(c2cccc(C(F)(F)F)c2)CC1` gave CYP2C19 act inactive, CYP2C9 inh inactive, CYP2C9 act inactive, PostGolgi ctrl inactive, PostGolgi yeast inactive and CYP2C19 inhib 65.
Screening O=C(O)c1cc2c(ccc3ccccc32)oc1=O returned CYP2C19 act inactive, CYP2C9 inh inactive, CYP2C9 act inactive, PostGolgi ctrl inactive, PostGolgi yeast inactive and CYP2C19 inhib inactive.
Screening COc1cccc(C(=O)NCCn2ccc3ccccc32)c1 returned CYP2C19 act inactive, CYP2C9 inh inactive, CYP2C9 act inactive, PostGolgi ctrl 40.4, PostGolgi yeast inactive and CYP2C19 inhib 78.9.
For Cc1ccccc1C(=O)c1c[nH]c(C(N)=O)c1 the results were CYP2C19 act inactive, CYP2C9 inh inactive, CYP2C9 act inactive, PostGolgi ctrl inactive, PostGolgi yeast inactive and CYP2C19 inhib inactive.
`COc1ccc2[nH]c3c(N4CC(C)OC(C)C4)ncnc3c2c1` (centres undefined) gave CYP2C19 act inactive, CYP2C9 inh 69, CYP2C9 act inactive, PostGolgi ctrl inactive, PostGolgi yeast inactive and CYP2C19 inhib 54.
Screening CC1CCN(C(=O)CSc2nncn2C)CC1 returned CYP2C19 act inactive, CYP2C9 inh inactive, CYP2C9 act inactive, PostGolgi ctrl inactive, PostGolgi yeast inactive and CYP2C19 inhib inactive.
For CCCCn1c(SCC(=O)NCc2cccs2)nc2c1c(=O)n(C)c(=O)n2C the results were CYP2C19 act inactive, CYP2C9 inh inactive, CYP2C9 act inactive, PostGolgi ctrl inactive, PostGolgi yeast inactive and CYP2C19 inhib inactive.
COc1ccc(CN2CCCC(C(=O)N(C)Cc3ccccc3)C2)cc1OC (centres undefined) was read as CYP2C19 act inactive, CYP2C9 inh inactive, CYP2C9 act inactive, PostGolgi ctrl inactive, PostGolgi yeast inactive and CYP2C19 inhib inactive.
Screening CCC(Oc1ccccc1)C(=O)Nc1nnc(C(F)(F)F)s1 (centres undefined) returned CYP2C19 act inactive, CYP2C9 inh 97, CYP2C9 act inactive, PostGolgi ctrl 48, PostGolgi yeast inactive and CYP2C19 inhib inactive.
For CN1c2ccccc2C(O)=C(C(=O)Nc2ccccc2)S1(=O)=O the results were CYP2C19 act inactive, CYP2C9 inh 76, CYP2C9 act inactive, PostGolgi ctrl inactive, PostGolgi yeast inactive and CYP2C19 inhib inactive.
